Experiment [1] is described as follows: optical density shifts of acrAB sulA E. coli – strain DRC41, OD650, 48 h, E. coli filamentation inducer project, primary screen (AID 1152).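 Note: E. coli MC1000 strain DRC41 lacking acrAB efflux pump and sulA.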 Particulars: higher = more signal, called active from +8 up or from −8 down.
The nature of experiment [2]: probe aLefty1 binding on compound microarray – biochemical, small-molecule microarray, 635/667 nm fluorescence, primary screen (AID 1153).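 Note: score merges spot fluorescence with signal-to-noise ratio from the scanned slide images.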 Particulars: higher = more signal.
A short description of experiment [3]: plasmodial surface anion channel blockers, osmotic lysis – cell-based, P. falciparum Indochina, OD700, 1 h, primary screen (AID 1154). The note with it: P. falciparum Indochina infected RBC osmotic lysis, higher = more signal, called active from +8 up or from −8 down.
Experiment [4] in a line: plasmodial surface anion channel blockers, osmotic lysis – cell-based, P. falciparum Indochina, OD700, 2 h, primary screen (AID 1155).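 Note: lysis reports solute entry through the parasite surface anion channel PSAC.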 The note with it: P. falciparum Indochina infected erythrocytes, higher = more signal, called active from +8 up or from −8 down.
Experiment [5] in a line: changes in parasitized red cell lysis, either direction – P. falciparum Indochina, OD700, 3 h, PSAC antagonist project, primary screen (AID 1156). Particulars: P. falciparum-infected erythrocytes, osmotic lysis, higher = more signal, called active from +8 up or from −8 down.
Experiment [6] in a line: plasmodial surface anion channel blockers, osmotic lysis – cell-based, P. falciparum Indochina, OD700, 18 h, primary screen (AID 1157). The note with it: P. falciparum Indochina infected erythrocytes, osmotic lysis OD700, 18 h; higher = more signal, called active from +8 up or from −8 down.
Experiment [7] in a line: S6 kinase pathway phospho-S6 level changes – cell-based, A549, cytoblot, luminescence, serum-stimulated, primary screen (AID 1158).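 Note: serum-stimulated A549 lung adenocarcinoma cells; signal is phosphorylated S6 detected by cytoblot immunostaining with HRP secondary.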 Particulars: 5 h, higher = more signal.
For experiment [8], the target named is NADPH oxidase 2 (Homo sapiens) (UniProt P04839). Briefly: compounds shifting NOX2 Amplex Red fluorescence – cell-based, HEK293-NOX2, PMA-stimulated, NOX inhibitor project, primary screen (AID 1159). Note: test concentration not given here. Particulars: 45 min, higher = more signal, called active from +8 up or from −8 down.
Sequence of NADPH oxidase 2 (Homo sapiens) (P04839 whole entry, looked up): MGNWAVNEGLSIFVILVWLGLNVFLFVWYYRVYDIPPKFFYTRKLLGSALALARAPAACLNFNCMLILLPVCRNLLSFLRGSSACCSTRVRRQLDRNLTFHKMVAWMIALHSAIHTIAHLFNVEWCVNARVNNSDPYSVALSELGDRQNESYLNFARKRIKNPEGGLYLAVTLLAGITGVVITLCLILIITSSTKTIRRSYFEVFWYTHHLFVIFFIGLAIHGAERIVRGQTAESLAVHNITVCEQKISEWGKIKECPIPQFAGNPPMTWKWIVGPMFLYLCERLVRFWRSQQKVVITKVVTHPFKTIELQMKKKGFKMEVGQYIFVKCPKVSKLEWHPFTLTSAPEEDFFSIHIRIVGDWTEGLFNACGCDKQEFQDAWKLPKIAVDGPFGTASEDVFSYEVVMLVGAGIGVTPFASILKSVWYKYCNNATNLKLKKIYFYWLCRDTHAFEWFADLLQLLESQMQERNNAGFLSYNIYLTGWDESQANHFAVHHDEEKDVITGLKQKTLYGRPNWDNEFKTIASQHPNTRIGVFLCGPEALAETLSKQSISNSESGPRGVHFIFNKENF
For experiment [9], the target named is NADPH oxidase 4 (Homo sapiens) (UniProt Q9NPH5). The experiment can be described thus: compounds shifting NOX4 Amplex Red fluorescence – cell-based, HEK293-NOX4, tetracycline-induced, NOX inhibitor project, primary screen (AID 1160). Particulars: HEK293-NOX4, Amplex Red H2O2 fluorescence, 45 min; higher = more signal, called active from +8 up or from −8 down.
Sequence of NADPH oxidase 4 (Homo sapiens) (Q9NPH5 whole entry, looked up): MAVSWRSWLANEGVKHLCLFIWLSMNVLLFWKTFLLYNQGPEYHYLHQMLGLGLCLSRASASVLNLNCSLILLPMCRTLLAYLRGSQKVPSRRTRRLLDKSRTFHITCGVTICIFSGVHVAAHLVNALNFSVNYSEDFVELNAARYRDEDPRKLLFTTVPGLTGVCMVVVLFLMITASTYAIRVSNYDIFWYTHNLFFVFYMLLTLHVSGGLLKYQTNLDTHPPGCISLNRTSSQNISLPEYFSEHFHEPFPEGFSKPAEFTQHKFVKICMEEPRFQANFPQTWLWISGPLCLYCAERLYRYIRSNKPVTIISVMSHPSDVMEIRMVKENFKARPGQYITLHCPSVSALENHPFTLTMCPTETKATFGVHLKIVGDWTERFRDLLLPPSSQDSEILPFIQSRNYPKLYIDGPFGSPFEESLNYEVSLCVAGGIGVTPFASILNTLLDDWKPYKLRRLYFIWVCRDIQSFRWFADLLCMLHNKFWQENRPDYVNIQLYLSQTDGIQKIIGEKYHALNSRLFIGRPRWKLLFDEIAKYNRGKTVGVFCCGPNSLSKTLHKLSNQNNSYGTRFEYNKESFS

Experiment [10] deals with NADPH oxidase 5 (Homo sapiens) (UniProt Q96PH1). The experiment can be described thus: compounds shifting NOX5 Amplex Red fluorescence – cell-based, HEK293-NOX5, NOX inhibitor project, primary screen (AID 1161). Particulars: HEK293-NOX5, ionomycin, 45 min, higher = more signal.
Sequence of NADPH oxidase 5 (Homo sapiens) (Q96PH1 whole entry, looked up): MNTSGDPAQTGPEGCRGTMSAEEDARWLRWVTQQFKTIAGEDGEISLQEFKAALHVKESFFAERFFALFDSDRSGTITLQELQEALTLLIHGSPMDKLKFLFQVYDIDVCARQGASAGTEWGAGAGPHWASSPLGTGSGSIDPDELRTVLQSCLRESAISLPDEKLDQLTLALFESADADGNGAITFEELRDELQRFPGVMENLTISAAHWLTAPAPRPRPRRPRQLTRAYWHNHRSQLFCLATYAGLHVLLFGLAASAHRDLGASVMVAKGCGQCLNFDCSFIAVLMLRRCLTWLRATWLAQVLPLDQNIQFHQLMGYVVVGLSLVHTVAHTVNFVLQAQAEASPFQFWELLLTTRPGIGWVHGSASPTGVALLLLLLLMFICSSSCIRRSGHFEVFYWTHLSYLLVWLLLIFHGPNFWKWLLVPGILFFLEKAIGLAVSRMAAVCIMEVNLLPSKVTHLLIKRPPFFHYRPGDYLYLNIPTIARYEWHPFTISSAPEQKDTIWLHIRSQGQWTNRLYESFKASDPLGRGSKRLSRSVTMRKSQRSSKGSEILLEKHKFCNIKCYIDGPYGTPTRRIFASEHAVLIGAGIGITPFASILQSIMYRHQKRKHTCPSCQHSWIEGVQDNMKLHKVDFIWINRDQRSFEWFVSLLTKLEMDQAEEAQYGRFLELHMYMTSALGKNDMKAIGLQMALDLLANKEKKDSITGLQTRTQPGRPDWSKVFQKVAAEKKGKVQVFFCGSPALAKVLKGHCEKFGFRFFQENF

The source made the active and inactive calls.

As for `COC(=O)[C@@]1(Cc2ccc(F)cc2)[C@H]2c3cc(C(=O)N(C)C)n(Cc4nc5ccccc5[nH]4)c3C[C@H]2CN1C(=O)c1ccccc1`, the z-score is -0.827 (inactive) in experiment [1]; 20.5 (active) in [3]; 3.05 (inactive) in [4]; 1.13 (inactive) in experiment [5]; 0.91 (inactive) in [6]; -0.377 in experiment [7]. The values for the z-score in experiment [8], in [9] and in experiment [10] were -0.0764 (inactive), 0.32 (inactive) and -2.06, respectively. Also, the composite z-score in [2] is -0.0297.
As to `COCCOC(=O)N1C(=O)[C@@]2(c3cc(C#Cc4ccc(OC)cc4)ccc31)[C@H](c1ccc(O)cc1)N1[C@H](c3ccccc3)[C@H](c3ccccc3)OC(=O)[C@H]1[C@@H]2C(=O)NC[C@H](O)c1ccccc1`, the z-score in [1] was 0.72 (inactive); in experiment [3], 3.44 (inactive); in experiment [4], 0.973 (inactive); in [5], 0.38 (inactive); in experiment [6] it was 0.532 (inactive); in [7], 0.264. The values for the z-score in experiment [8], in experiment [9] and in [10] were 1.07 (inactive), -1.05 (inactive) and 1.1, respectively. This molecule also registered a composite z-score in experiment [2] of 0.176.
`COc1cc2c(cc1OC)CN(C(=O)[C@H]1[C@@H]3C(=O)O[C@@H](c4ccccc4)[C@@H](c4ccccc4)N3[C@@H](c3ccc(O)cc3)[C@]13C(=O)Nc1ccc(C#CCNC(N)=O)cc13)CC2`: the z-score in experiment [1] is 0.595 (inactive); in [3], 0.342 (inactive); in experiment [4], 0.137 (inactive); in [5], -0.518 (inactive); in experiment [6], 0.335 (inactive); in experiment [7], 0.152. Also, the z-score in [8] is 0.47 (inactive); in experiment [9] it was 0.732 (inactive); in experiment [10] it was 0.56. Besides, the composite z-score in experiment [2] amounted to 0.075.
As to `CC(C)C(=C=CC[C@@H](O)c1ccccc1OCCO)CCO`, the z-score was 0.351 (inactive) in experiment [1]; 1.95 (inactive) in [3]; 0.63 (inactive) in experiment [4]; -1.33 (inactive) in [5]; 0.428 (inactive) in [6]; 0.278 in experiment [7]. The z-score in experiment [8] is 0.729 (inactive); in [9], 0.147 (inactive); in experiment [10], -2.06. In addition, the composite z-score in [2] is -0.0501.
With `CC(=O)NCCCC[C@@H]1NC(=O)[C@@H]2C[C@H](C(=O)NCCCCCCNC(=O)CS)[C@H](c3cccc(OCCO)c3)N2C1=O`, the z-score is -0.493 (inactive) in [1]; 3.47 (inactive) in experiment [3]; 0.642 (inactive) in [4]; 0.0299 (inactive) in experiment [5]; 0.351 (inactive) in experiment [6]; 0.468 in experiment [7]. In addition, the z-score in experiment [8] was 1.55 (inactive); in experiment [9], 0.157 (inactive); in experiment [10], 0.303. Besides, the composite z-score in [2] is -0.0334.
As for `CCOC(=O)C1=CCC(c2ccc(C)cc2)N(S(=O)(=O)c2ccc(C)cc2)C1` (stereo not given), the z-score in experiment [1] was -0.792 (inactive); in [3], 2.05 (inactive); in [4], 0.901 (inactive); in experiment [5] it was -0.628 (inactive); in experiment [6], 0.509 (inactive); in [7], -0.78. Moreover, the z-score in [8] is 0.63 (inactive); in [9] it was 0.637 (inactive); in [10] it was 1.17. The molecule further gave a composite z-score in experiment [2] of 0.174.
With `COc1cc2c(cc1OC)CN(C(=O)[C@H]1[C@@H]3C(=O)O[C@@H](c4ccccc4)[C@@H](c4ccccc4)N3[C@@H](c3ccc(O)cc3)[C@]13C(=O)Nc1ccc(C#CC4=CCCCC4)cc13)CC2`, the z-score in experiment [1] is 1.21 (inactive); in experiment [3], 0.924 (inactive); in [4], 0.445 (inactive); in [5], 0.79 (inactive); in experiment [6], 0.736 (inactive); in [7] it was -0.226. In addition, the z-score in [8] was 0.685 (inactive); in [9], 0.513 (inactive); in experiment [10] it was 1.88. The composite z-score in experiment [2] came to 0.35.
Turning to `COC(=O)[C@@]1(Cc2ccc(OC)cc2)[C@H]2c3cc(C(=O)N4CCCC4)n(Cc4ccccc4)c3C[C@H]2CN1C(=O)c1ccccc1`, the z-score is -1.49 (inactive) in experiment [1]; 2.81 (inactive) in [3]; 0.496 (inactive) in experiment [4]; 0.748 (inactive) in experiment [5]; 0.69 (inactive) in experiment [6]; -0.378 in [7]. The z-score in [8] was -0.0412 (inactive); in experiment [9], -0.857 (inactive); in experiment [10] it was -3.04. In addition, the composite z-score in [2] amounted to 2.19.
On to `[N-]=[N+]=NCc1ccccc1C[C@]1(C(=O)NCC(O)CO)N=C(c2ccc(OCCCO)cc2)O[C@H]1c1ccccc1` (stereo not given in full), for which the z-score in [1] is 0.243 (inactive); in experiment [3], 13.1 (active); in [4] it was 0.998 (inactive); in experiment [5] it was -0.593 (inactive); in experiment [6], 0.865 (inactive); in experiment [7], -0.0127. For the same molecule, the z-score in experiment [8] was 2.49 (inactive); in experiment [9], 0.717 (inactive); in experiment [10], -0.632. The composite z-score in [2] worked out at 0.33.
On to `C=CCOC(=O)[C@H]1[C@@H]2C(=O)O[C@@H](c3ccccc3)[C@@H](c3ccccc3)N2[C@@H](c2ccc(OCCOC(=O)[C@H]3C[C@H]4C(=O)N[C@@H](CC(C)C)C(=O)N4[C@H]3c3ccc(O)cc3)cc2)[C@]12C(=O)Nc1ccc(I)cc12`, for which the z-score in experiment [1] is -1.1 (inactive); in experiment [3], -0.414 (inactive); in experiment [4], 0.739 (inactive); in experiment [5] it was -0.483 (inactive); in [6], 0.47 (inactive); in experiment [7], -0.182. The figures for the z-score in experiment [8], in experiment [9] and in experiment [10] were 1.82 (inactive), 0.43 (inactive) and 0.982, respectively. The composite z-score in experiment [2] is 0.0839.
With `CCCCCCC#C[Si](O[C@H](c1ccccc1)c1cn([C@H](CO)Cc2ccccc2)nn1)(C(C)C)C(C)C`, the z-score was 2.03 (inactive) in experiment [1]; 0.704 (inactive) in [3]; 0.268 (inactive) in [4]; -0.55 (inactive) in experiment [5]; 0.602 (inactive) in experiment [6]; 0.447 in [7]. Further, the z-score in experiment [8] was -1.25 (inactive); in experiment [9], -0.227 (inactive); in experiment [10], -2.2. Besides, in experiment [2], the composite z-score is -0.217.
In the case of `CC(C)C[C@@H]1NC(=O)[C@@H]2C[C@H](C(=O)NCCCCCN)[C@H](c3cccc(OCCO)c3)N2C1=O`, the z-score in [1] was 1.28 (inactive); in [3], 3.07 (inactive); in experiment [4], -0.74 (inactive); in experiment [5], 1.1 (inactive); in experiment [6] it was -2 (inactive); in experiment [7], 0.836. In addition, the z-score in [8] was 1.22 (inactive); in experiment [9], 0.74 (inactive); in experiment [10], 1.43. In [2], the composite z-score was 0.427.
For the molecule `O=C(c1ccccc1)N1Cc2ccccc2[C@@H]2OC(c3ccc(OCCCO)cc3)=N[C@]2(Cc2ccccc2)C1=O`, the z-score was -0.672 (inactive) in experiment [1]; 10.8 (active) in experiment [3]; 1.35 (inactive) in experiment [4]; 1.25 (inactive) in experiment [5]; 1.23 (inactive) in experiment [6]; -0.118 in experiment [7]. Also, the z-score in [8] was -0.893 (inactive); in experiment [9] it was 0.418 (inactive); in [10], -0.781. In experiment [2], this molecule yielded a composite z-score of 0.343.

The values are drawn from PubChem BioAssay.
